ANO1 block – TMEM16A chloride channel inhibitors, primary screen, cell-based, HTS. Anoctamin-1 (Mus musculus), Q8BHY3. HEK293 TMEM16A/YFP iodide influx fluorescence, ionomycin. normalized B-score (activity score, 25-100; higher = stronger inhibition) at 10 µM. 310,000 compounds, 1.2% hits. AID 588511, 2011;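 active means ratio plate-corrected score three or more library SD toward inhibition, starting fluorescence score within five deviations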;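 further: score derived from kinetic fluorescence span divided by baseline fluorescence per well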
CHO-K1 Ca antag – counter-screen for M1 antagonists: effect in parental CHO-K1 cells; inhibition, % at 3 µM; AID 602250; ATP-induced calcium, Fluo-8 fluorescence; 360,000 compounds, 0.6% hits;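 active means inhibition above a per-plate cutoff, the plate's mean sample inhibition plus 3 SD, cut at about 24% in these data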;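 further: 0% = DMSO plus EC80 ATP and 100% = DMSO alone without ATP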
M1 ag parental – counter-screen for M1 agonists: effect in parental CHO-K1 cells. Fluo-8 calcium fluorescence; scaled to maximal ATP response, vehicle zero. activation, % at 3 µM. 360,000 compounds, 0.48% hits. AID 602248, 2012; in the data active means activation above about 15%;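 further: untransfected CHO-K1 host cells lacking M1 receptor as counterscreen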
TMEM16A act – TMEM16A chloride channel activators or potentiators, primary screen, cell-based, HTS; AID 623877, 2012; B-score at 10 µM; HEK293 TMEM16A/YFP-H148Q/I152L, iodide quench fluorescence; stronger effect = lower value; 340,000 compounds, 0.3% hits;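 active means fluorescence-ratio B-score plate-corrected deviation score at least 3 library SD below zero, with starting fluorescence score within 5 deviations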;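 further: channel opened by trigger with iodide after compound preincubation; score built on the fluorescence ratio of max minus min over baseline; more negative score means more quench and so TMEM16A activation or potentiation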
M1 PAM parental – nonselective calcium activators in parental CHO-K1 cells, primary screen, counter-screen for M1 PAM project, cell-based, Fluo-8 calcium fluorescence, full deck, 1536-well; AID 602247, 2012; 360,000 compounds, 0.02% hits; ATP EC20; 0% at ATP EC20, 100% at ATP max; activation, % at 3 µM;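 active means activation above the run cutoff, the mean activation of all test compounds plus 3 SD, cut at about 40% in these data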;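 further: peak over basal fluorescence ratio in a 140 s read after ATP addition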
NTR1 agonist – agonists of human NTR1, primary screen, imaging, U2OS cells, beta-arrestin-GFP, high content; Neurotensin receptor type 1 (Homo sapiens), P30989; NTR1-U2OS beta-arrestin-GFP spot imaging, agonist mode; activation, % at 20 µM; 330,000 compounds, 0.17% hits; AID 493036, 2011;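 active means activation at or above 40% of the spot to cytoplasm intensity ratio, with at least 20 cells analyzed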;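 further: 0% = DMSO without peptide and 100% = 100 nM NTR1 peptide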
Target sequence (P30989 whole entry, looked up): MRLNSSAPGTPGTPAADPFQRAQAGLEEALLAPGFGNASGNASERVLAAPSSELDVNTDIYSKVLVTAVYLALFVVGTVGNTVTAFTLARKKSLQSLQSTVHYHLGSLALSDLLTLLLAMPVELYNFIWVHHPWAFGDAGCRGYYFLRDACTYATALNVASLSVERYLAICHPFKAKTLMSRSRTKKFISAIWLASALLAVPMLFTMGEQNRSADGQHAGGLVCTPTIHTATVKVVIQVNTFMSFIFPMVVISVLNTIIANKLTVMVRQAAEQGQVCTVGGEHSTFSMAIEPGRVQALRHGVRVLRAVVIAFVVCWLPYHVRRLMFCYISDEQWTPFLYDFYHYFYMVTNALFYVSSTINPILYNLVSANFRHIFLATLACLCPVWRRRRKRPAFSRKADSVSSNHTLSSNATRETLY
An asterisk follows results filed as active; i = inactive; . = no result shown. This is a sample that favours compounds with a hit; in the whole collection about 2.2% have one here.

SMILES	ANO1 block	CHO-K1 Ca antag	M1 ag parental	TMEM16A act	M1 PAM parental	NTR1 agonist
Cc1ccc(-n2cc(C(=O)c3cc(Cl)ccc3O)cc(C#N)c2=O)cc1	25*	4	9	i	-1	2
Cc1nn(-c2ccccc2)c(Cl)c1/C=N/NC(=O)c1ccccc1NS(=O)(=O)c1cccs1	100*	3	1	i	-1	0
COc1ccccc1OCCn1cc(C#N)c2ccccc21	i	-5	1	i	9	3
CCCCc1nc(N2CCN(C(=O)c3ccco3)CC2)c(C#N)c2c1CCCC2	100*	-7	0	-4.8*	7	30
COc1ccc(NC(=O)Nc2cccc(C(F)(F)F)c2)cn1	i	26*	9	i	-4	2
CC(NC(=O)C1CCN(CCOc2ccc(Cl)cc2)CC1)c1cccc2ccccc12 (stereo unspecified)	.	-2	5	.	6	.
COc1ccc2c(ccc[n+]2[O-])c1	.	1	0	i	5	.
Cc1ccc(NC(=O)CCC(=O)OCC(=O)c2ccc(Oc3ccc([N+](=O)[O-])cc3)cc2)c(C)c1	i	30*	1	i	-1	1
CCOc1ccc(CN(C)CC(=O)Nc2cccc(S(=O)(=O)N(C)c3ccccc3)c2)cc1	i	0	18*	i	7	1
CC1(C(=O)NS(=O)(=O)c2ccc(Cl)cc2)CCN1C(=O)CC1CC1 (stereo unspecified)	.	-10	0	.	9	.
Fc1c(CSC(=S)N2CCOCC2)cccc1CSC(=S)N1CCOCC1	i	-3	16*	i	12	0
CCN(CC)S(=O)(=O)c1ccc(N2CC(C(=O)NCc3ccco3)CC2=O)cc1 (stereo unspecified)	.	-8	1	.	20	.
Cc1cccc(C(=O)NNC(=S)NC(=O)c2ccccc2)c1	100*	35*	100*	i	-32	2
CCCCCCCc1c(O)nc(SCCN(C)C)[nH]c1=O	i	-12	0	i	12	-1
COc1ccc(CN2CCC(C)(Oc3ccc(C(C)=O)cc3)C2)c2ccccc12 (stereo unspecified)	.	3	0	.	-2	.
CC(C)Oc1ccc(C2C(C#N)=C(N)Oc3c2oc(CO)cc3=O)cc1 (stereo unspecified)	i	2	15*	i	19	0
O=S(=O)(c1ccccc1F)N1CCc2ccccc2C1	i	-8	0	i	7	0
COc1cc(OC)cc(-c2nc3ccccc3c(=O)n2OC(=O)c2ccccc2C)c1	i	-2	1	i	21	3
O=C(CCCOc1ccc(Cl)cc1Cl)N1CCCc2ccccc21	100*	-7	0	i	13	14
CCOC(=O)Cc1csc(SCC(=O)Nc2cc(Cl)ccc2Oc2ccccc2)n1	i	29*	7	i	1	2
O=C(CSc1nnc(Cc2cccs2)n1-c1ccccc1)NCc1ccc2c(c1)OCO2	i	-8	1	i	-1	-1
CC(C)OC(=O)CC(=O)CSc1nc2c(c(-c3cccs3)c1C#N)CCC2	i	15	0	i	-2	6
COCCCN(Cc1cc(OC)c(OC)c(OC)c1)C(=S)Nc1cccc(Cl)c1	.	-11	2	.	21	.
N#Cc1ccc(-c2nc3ccc(Br)cc3c(=O)n2O)cc1	i	-6	0	i	-9	0
COC(=O)[C@H]1C[C@H](OC(=O)Nc2cccs2)[C@@]2(O)CN(S(=O)(=O)c3ccc(C)cc3)CC2[C@H]1C(=O)OC (stereo partly specified)	.	-11	0	.	-7	.
SMILES	ANO1 block	CHO-K1 Ca antag	M1 ag parental	TMEM16A act	M1 PAM parental	NTR1 agonist
CCOc1ccc(N(CC(=O)Nc2ccccc2OC)S(=O)(=O)c2ccccc2)cc1	i	3	18*	i	11	5
Cc1ccc(S(=O)(=O)Nc2c3ccccc3nc(=O)n2-c2ccccc2)cc1	i	26*	1	i	-7	14
O=C(CSc1nnc(-c2cccs2)o1)c1cccs1	i	-13	1	i	0	0
Cc1cc(C(C)(C)C)oc1C(=O)N(CC(=O)NC1CCCC1)c1ccc(F)cc1	i	13	1	i	-3	2
O=C(O)c1ccccc1/C=N/NC(=S)NCc1ccccc1	i	-2	0	-12*	16	2
Cc1ccc(Cc2c(C(C)(C)C)nc3cc(C)c(Br)c(C)n23)cc1	.	9	0	.	7	.
COc1cc(C)ccc1OCc1cc(C(=O)NC(c2ccccn2)C(F)(F)F)no1 (stereo unspecified)	.	35*	0	.	-12	.
CCOc1ccc(CN(C)CC(=O)Nc2ccc(N3CCOCC3)cc2)cc1OC	i	1	16*	i	17	0
Cc1ccc(S(=O)(=O)c2c(N)n(/N=C/c3ccco3)c3nc4ccccc4nc23)cc1	i	-9	1	i	17	6
O=C(C1CCC(CNS(=O)(=O)c2cccs2)CC1)N1CCN(c2ccc(Cl)cc2)CC1 (stereo unspecified)	i	-2	16*	i	19	7
Cc1nc(NC(=O)C(C)(C)C)sc1C(=O)Cn1cc(CCCC#N)nn1	.	-6	0	.	-1	.
C/C(=N\N1C(=O)CSC1=S)c1ccc(Br)cc1	i	4	19*	i	7	1
Cc1ccc(C(C)C)cc1OCC(=O)N/N=C/c1ccc2c(c1)OCCO2	100*	-2	5	i	20	18
CCOC(=O)[C@]12CCCC=C1N(Cc1ccco1)C(=O)[C@H](CC(=O)NCC13CC4CC(CC(C4)C1)C3)C2	.	-16	-1	.	10	.
COC(=O)c1cccc(NC(=S)NCc2ccc(Cl)cc2)c1	i	17	5	i	-3	1
CCOc1cc2c3c(c1)C(C)=CC(C)(C)N3C(=O)C2=O	i	-10	-1	i	10	2
N#C/C(=C(/O)COc1ccc(Cl)cc1)c1nc2ccccc2s1	100*	-1	2	i	2	4
O=C(NCC1CCCO1)c1ccccc1OCc1ccc(F)cc1 (stereo unspecified)	i	10	23*	i	-2	1

Bioassay records deposited in PubChem by several laboratories.
